HCV inhibitor – qHTS Assay for Inhibitors of Hepatitis C Virus (HCV). AID 651820, 2012. hit rate 3.4% among 340,000. Potency, µM (series often up to 41.8 µM), for inactives: at the highest dose activity change, negative = inhibition, most hits filed as inhibitors. Huh7.5.1 HCVcc-Cre infection, luciferase reporter, 44 h; further: potency means the concentration at half of the fitted maximal effect
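Compounds are dispensed onto cells plated 4 h earlier at 1,000 per well, with HCVcc-Cre virus (about 0.5 moi) added next. Following 44 h of culture, luminescent signal is measured for 15 sec after 15 min with substrate at room temperature.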
FBPA Giardia inh – qHTS Assay for Inhibitors of Fructose-1,6-bisphosphate Aldolase from Giardia Lamblia; purified Giardia FBPA; Potency, µM (highest dose often 59.6 µM), inactives show at the top dose activity, negative = inhibition, actives largely listed as inhibitors; hit rate 0.71% among 290,000; AID 2451, 2010; further: potency means the concentration at half of the fitted maximal effect; nearly all actives have a fitted effect of over 55% in size
Target sequence (A8B2U2 whole entry, looked up): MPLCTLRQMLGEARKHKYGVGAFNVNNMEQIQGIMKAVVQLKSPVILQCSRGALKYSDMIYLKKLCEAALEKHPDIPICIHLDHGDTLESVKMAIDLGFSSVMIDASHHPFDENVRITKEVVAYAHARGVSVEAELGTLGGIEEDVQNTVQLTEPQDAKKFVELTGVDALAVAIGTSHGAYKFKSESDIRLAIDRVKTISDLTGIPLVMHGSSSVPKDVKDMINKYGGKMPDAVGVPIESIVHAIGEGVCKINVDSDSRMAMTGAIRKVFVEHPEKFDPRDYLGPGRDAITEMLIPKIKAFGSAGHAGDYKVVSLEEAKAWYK
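Giardia FBPA (40 nM reagent) was preincubated 10 min at RT with compound (up to 57.5 uM final), then substrate plus GAPDH/TPI/NAD/arsenate coupling system with diaphorase/resazurin was added; resorufin fluorescence (525/598 nm) was read after 20 min.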
HCMV inh – qHTS Assay for inhibitors of the human cytomegalovirus (HCMV); activity change, negative = inhibition, % at 57.5 µM; hit rate 4.5% among 410,000; HFF cells, HCMV-luciferase reporter, 72 h; hits give low values; AID 1259415, 2018; in the data active means activity change below about -60%; inconclusive means no clear call, values can overlap the other calls; inactive means above about -39%
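HFF cells seeded 16 h at 37C, treated with compounds, infected with luciferase-reporter HCMV at MOI 1 PFU/cell; luciferase read at 72 h post infection, normalized to buffer-only and Salinomycin controls.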
FMDV antiviral – High Throughput Screening for Foot and Mouth Disease Virus Antivirals; FMDV antiviral cell-based qHTS; Potency, µM (series often up to 57.9 µM), without a hit: at the highest dose activity change, negative = inhibition, hits mostly inhibitors; hit rate 1.2% among 410,000; AID 1159524, 2015; calls by dose curve; tested in HEK293T cells; further: read-out not given here; potency means the concentration at half of the fitted maximal effect; nearly all actives have a fitted effect of over 45% in size
MARV entry inh – qHTS for inhibitors of binding or entry into cells for Marburg Virus; Potency, µM (highest dose often 37.8 µM), for the others: top-dose activity change, negative = inhibition, usual class: inhibitors; hit rate 1.8% among 300,000; Marburg virus pseudotyped entry inhibition, cell reporter; calls by dose curve; tested in HEK293 cells; further: potency means the concentration at half of the fitted maximal effect
Lassa entry inh – qHTS for Inhibitors of binding or entry into cells for Lassa Virus | Lassa virus pseudotype entry inhibition, cell reporter | Potency, µM (top dose mostly 37.9 µM), for inactives: top-dose activity change, negative = inhibition, usual class: inhibitors | hit rate 1.2% among 300,000; calls by dose curve; tested in HEK293 cells; further: potency means the concentration at half of the fitted maximal effect; nearly all actives have a fitted effect of over 50% in size
An asterisk follows results filed as active; [ ] = another dose, or the depositor's remark. In the library only some 8.3% were active in any assay of this set; here they are far more common. Unless noted, the call rests on the fitted dose curve; in most records, active means well fitted curve in the direction sought with a large enough effect; inconclusive means small, poorly fitted or top-dose-only effect, or another doubt; inactive means no such curve, though single readings can be large; an effect the other way counts as inactive or inconclusive. On the % scale 0 is the no-effect control and ±100 the full control effect.

What do the screens show for `CCN(CC)CCOCCOC(=O)C1(c2ccccc2)CCCC1`?
HCV inhibitor: -48.0%; FBPA Giardia inh: -1.6%; HCMV inh: -15.8; FMDV antiviral: -16.3%; MARV entry inh: 15.8µM*; Lassa entry inh: inconclusive

Results for CCOc1ccc(NS(=O)(=O)c2ccc(NC(=O)C3CCCO3)cc2)cc1 (stereo not drawn) ?
HCV inhibitor: inconclusive; FBPA Giardia inh: 6.0%; HCMV inh: 2.6; FMDV antiviral: -22.3%; MARV entry inh: -22.7%; Lassa entry inh: 8.91µM*

How did COc1ccc(-c2ccc(C3C4C=CCC(C)C4C(=O)N3Cc3ccccc3)c(F)c2)cc1C (stereo not drawn) do in these assays?
FBPA Giardia inh: -0.7%

How did CC(=O)OC1CCC2(C)C(=CC=C3C2CCC2(C)C3CCC2C(C)/C=C/C(C)C(C)C)C1(C)C (stereo not drawn) do in these assays?
FBPA Giardia inh: 5.9%; FMDV antiviral: -3.4%

Results for Cc1nc2sc(-c3ccccc3)cc2c(=O)[nH]1 ?
HCV inhibitor: 10µM*; FBPA Giardia inh: 3.6%; HCMV inh: 64.4; MARV entry inh: inconclusive; Lassa entry inh: inconclusive

How did COc1cc(/C=C2\SC(c3ccc(C)cc3)=NC2=O)cc(OC)c1OC do in these assays?
HCV inhibitor: inconclusive; FBPA Giardia inh: inconclusive; MARV entry inh: inconclusive; Lassa entry inh: -38.9%

What do the screens show for `CC(C)C[C@H]1CNC(=S)N1C[C@H]1CCCN1C[C@H](Cc1ccc(O)cc1)N1C[C@H](Cc2ccccc2)N(CC2CCCCC2)C1=S`?
HCMV inh: -34.3; FMDV antiviral: -6.5%

How did COCC(=O)C(C(=O)OC)[C@H](CCc1ccccc1)NC(=O)OC (stereo partly drawn) do in these assays?
FBPA Giardia inh: 1.2%; MARV entry inh: inconclusive

Results for CCCn1c(N)c(C(=O)CSc2nc(C)nc3sc(C)c(C)c23)c(=O)[nH]c1=O ?
HCV inhibitor: -13.3%; HCMV inh: -15.8; FMDV antiviral: -13.4%; MARV entry inh: -6.1%; Lassa entry inh: -2.5%

Results for CN1CCCC2(CCCN(Cc3nc(Cc4cccc(C(F)(F)F)c4)no3)C2)C1 (stereo not drawn) ?
HCV inhibitor: inconclusive; FBPA Giardia inh: -3.3%; HCMV inh: -2.6; FMDV antiviral: -16.8%; MARV entry inh: inconclusive; Lassa entry inh: 18.9%[46.1 µM]

What do the screens show for `COc1ccc(Cl)cc1Nc1nc(-c2sc(NC(=O)C(C)(C)C)nc2C)cs1`?
HCV inhibitor: inconclusive; FBPA Giardia inh: 3.2%; HCMV inh: -90.3*; FMDV antiviral: -34.7%

Results for CSc1ccc(CNCCCSc2ncccn2)cc1 ?
HCV inhibitor: -5.7%; FBPA Giardia inh: inconclusive; HCMV inh: -6.8; FMDV antiviral: -18.8%; MARV entry inh: inconclusive; Lassa entry inh: inconclusive

Results for CCc1ccc(NC(=O)C(C)OC(=O)c2c(C)nn(Cc3ccccc3)c2Cl)cc1 (stereo not drawn) ?
HCV inhibitor: 11.2µM*; FBPA Giardia inh: 3.1%; HCMV inh: -23.9; FMDV antiviral: inconclusive; MARV entry inh: -22.6%[46.1 µM]; Lassa entry inh: inconclusive

How did CCOC(=O)Nc1ccc(N2CCOCC2)c(S(=O)(=O)Nc2ccc(Cl)cc2)c1 do in these assays?
HCV inhibitor: inconclusive; HCMV inh: 27.6; FMDV antiviral: 35.4%; MARV entry inh: 10µM*; Lassa entry inh: inconclusive

How did COC(=O)c1cccc(C(=O)N2CCc3c(cnc(C)c3CNC(=O)/C=C/c3cccs3)C2)c1 do in these assays?
FMDV antiviral: -7.8%

What do the screens show for `CCCc1cc(NCCCN2CCOCC2)n2c(nc3ccccc32)c1C#N`?
HCV inhibitor: inconclusive; FBPA Giardia inh: -2.1%; HCMV inh: -60.1*; FMDV antiviral: -25.7%; MARV entry inh: -9.8%; Lassa entry inh: -1.0%

How did Cc1ccc(C2=NCC(C)n3nc4cc(C(F)(F)F)ccc4c32)cc1 (stereo not drawn) do in these assays?
HCMV inh: 58.7

Results for COc1cc2oc(=O)c3c4c(cc5ccc(c1CCN(C)C)c2c53)OCO4 ?
FBPA Giardia inh: -18.9%; FMDV antiviral: -6.0%

Results for COc1ccc(/C=C2\SC(=S)N(CCC(=O)Nc3cccc(O)c3)C2=O)cc1 ?
HCV inhibitor: 5.7%; FBPA Giardia inh: 7.1%; HCMV inh: -1.5; FMDV antiviral: 61.1%

How did COCC(=O)Nc1cc(C(=O)N2CCc3sccc3C2)c2c(c1)nc(-c1ccncc1)n2C do in these assays?
FMDV antiviral: 0.9%

How did CCc1ccc(NC(=O)CN(c2ccc(C)cc2)S(=O)(=O)c2cccs2)cc1 do in these assays?
HCMV inh: -20.1; FMDV antiviral: 4.6%; MARV entry inh: 5.1%[46.1 µM]; Lassa entry inh: -15.8%[46.1 µM]

How did Cc1ccc(CNC(=O)Cn2ccn(-c3ccc(C)c(C)c3)c(=O)c2=O)cc1 do in these assays?
HCMV inh: inconclusive; FMDV antiviral: 41.0%; Lassa entry inh: -1.0%[46.1 µM]

Results for O=C(CNCc1cccs1)Nc1ccc(S(=O)(=O)N2CCCCC2)cc1 ?
HCV inhibitor: 20.0%; FBPA Giardia inh: inconclusive; HCMV inh: -27.4; FMDV antiviral: 19.4%; MARV entry inh: -28.9%[46.1 µM]; Lassa entry inh: 25.4%[46.1 µM]

How did Cn1nc(C(=O)N2CCN(c3ccc(Cl)cc3)CC2)c2c1-c1ccccc1SC2 do in these assays?
HCMV inh: -71.2*; FMDV antiviral: -25.0%; MARV entry inh: 3.3%[46.1 µM]; Lassa entry inh: 13.5%[46.1 µM]

Results for CCCCC(=O)Nc1c(C(=O)N2CCN(c3ccccc3)CC2)oc2ccccc12 ?
HCMV inh: -24.0; FMDV antiviral: 44.3%; MARV entry inh: inconclusive; Lassa entry inh: -21.4%[46.1 µM]

How did O=S(=O)(NCCC1=CCCCC1)c1ccc(Br)cc1 do in these assays?
HCV inhibitor: -1.5%; HCMV inh: -73.4*; FMDV antiviral: 36.8%; MARV entry inh: 9.2%; Lassa entry inh: inconclusive

What do the screens show for `Cc1occc1-c1nnc(SC(C)C(=O)Nc2ccccc2F)o1` (stereo not drawn)?
HCV inhibitor: -10.6%; HCMV inh: 47.7; FMDV antiviral: 23.8%; MARV entry inh: inconclusive; Lassa entry inh: 11.2µM*

How did O=C(c1ccccc1)C(CCC(CN1CCOCC1)C(=O)c1ccccc1)CN1CCOCC1 (stereo not drawn) do in these assays?
HCV inhibitor: 5.62µM*; FBPA Giardia inh: -10.8%; HCMV inh: -105.4*; FMDV antiviral: 25.1µM*; MARV entry inh: inconclusive; Lassa entry inh: 14.1µM*

Screening results deposited in PubChem BioAssay by National Center for Advancing Translational Sciences (NCATS).
